These results are taken from PubChem BioAssay (Tox21).

Values joined by “and” are separate entries in the source; they are usually repeats but may differ in a detail not shown here. Equal values may be shown once. Inconclusive results are not listed. Active and inactive are the calls of the source. Unless noted, calls follow the shape of the dose curve; as a rule, active = well fitted curve in the direction sought with a large enough effect in the repeat runs; inconclusive = weak or mixed curves; inactive = no such curve, though single readings can be large; an effect the other way counts as inactive or inconclusive.

The nature of assay [1]: qHTS assay for small molecule agonists of the p53 signaling pathway (AID 651631; calls by dose curve; also: nearly all actives have a fitted effect of over 15% in size). A digest of the protocol:
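Stably transfected HCT-116 cells (beta-lactamase behind p53 response elements) get compounds after a 5 h settling period; 16 h later at 37 °C, FRET substrate is loaded and fluorescence read after 2 h.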

A short description of assay [2]: qHTS assay for small molecule agonists of the p53 signaling pathway - cell viability (AID 651633; calls by dose curve;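 also: p53RE-bla HCT reporter cells with a stable beta-lactamase p53 reporter; series mostly up to about 83 µM; nearly all actives have a fitted effect of over 30% in size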). A digest of the protocol:
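Viability counter-read: CellTiter-Glo luminescence (30 min, room temperature) in the same p53RE-bla plates. These plates had been exposed to compounds for 16 h at 37 C.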

A short description of assay [3]: qHTS assay for small molecules that induce genotoxicity in human embryonic kidney cells expressing luciferase-tagged ATAD5 - cell viability (AID 651634; calls by dose curve; also: nearly all actives have a fitted effect of over 25% in size). In short, it runs like this: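 HEK293T cells carrying luciferase-tagged ATAD5, 2,000 cells/well, exposed to compound for 15.5 hr at 37C. Viability read as live-cell protease activity by CellTiter-Fluor fluorescence after 30 min at 37C.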

Assay [4] in a line: qHTS assay for small molecule disruptors of the mitochondrial membrane potential - cell viability (AID 720634; calls by dose curve;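 also: human HepG2 liver cancer cells; series mostly up to about 83 µM; nearly all actives have a fitted effect of over 20% in size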). A digest of the protocol:
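HepG2 cells, 2,000 per well, attached overnight, then treated 1 hr at 37 C, 5% CO2. Viability read as ATP by CellTiter-Glo luminescence after 30 min at room temperature. Read in the same wells as the m-MPI membrane-potential dye assay.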

Assay [5] can be described thus: qHTS assay for small molecule disruptors of the mitochondrial membrane potential (AID 720635). Also: potency is read from the fitted curve at half-maximal effect. A digest of the protocol:
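Mitochondrial membrane potential tracked with Mito-MPS dye, red aggregates (ex 540/em 590 nm) against green monomers (ex 490/em 535 nm). Compound treatment 1 hr at 37C, dye 30 min in HepG2.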

The nature of assay [6]: qHTS assay to test for compound auto fluorescence at 590 nm (red) in HepG2 cells (AID 720674). A digest of the protocol: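 We screened compounds on adherent HepG2 cells, incubating them for an hour at 37 C in 5% CO2 before reading emission at 590 nm under 540 nm excitation; values reflect equivalence to Rose Bengal sodium fluorescence.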
Assay [7] is described as follows: qHTS assay to test for compound auto fluorescence at 535 nm (green) in HepG2 cells (AID 720675).
A short description of assay [8]: qHTS assay to test for compound auto fluorescence at 460 nm (blue) in HEK293 cells (AID 720678). In short, it runs like this:
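HEK293, 2,000 cells/well, 10% dialyzed FBS; attach 4-5 hr 37C; pin compound or DMSO; o/n 37C/5% CO2; fluorescence 405/460 nm; triamterene-equivalent units.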

Assay [9] is described as follows: qHTS assay to test for compound auto fluorescence at 590 nm (red) in HEK293 cells (AID 720679). In short, it runs like this:
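Intensity at 540nm excitation and 590nm emission is reported as Rose Bengal sodium-equivalent autofluorescence. Measurements followed overnight exposure (37C, 5% CO2) of HEK293 cells, 2,000 per well, to 23 nL compound.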

A short description of assay [10]: qHTS assay to test for compound auto fluorescence at 535 nm (green) in HEK293 cells (AID 720680).
A short description of assay [11]: qHTS assay to test for compound auto fluorescence at 460 nm (blue) in HEK293 cell free culture (AID 720681). A digest of the protocol: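 Blue fluorescence (Ex 405/Em 460 nm, triamterene-equivalent) was read immediately after pin transfer of compound or DMSO into medium (DMEM, 10% FBS) without cells.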
A short description of assay [12]: qHTS assay to test for compound auto fluorescence at 535 nm (green) in HEK293 cell free culture (AID 720682). In short, it runs like this:
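Using fluorescein as calibrant, autofluorescence was quantified at 485/535 nm in cell-free DMEM containing 10% FBS after pintool addition of compound or vehicle.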

Assay [13] is described as follows: qHTS assay to test for compound auto fluorescence at 590 nm (red) in HEK293 cell free culture (AID 720683). A digest of the protocol: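 Red-channel autofluorescence of compounds in culture medium (DMEM, 10% FBS), no cells, measured at 540/590 nm. Rose Bengal sodium is the reference fluorophore for equivalence.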
Assay [14] in a line: qHTS assay to test for compound auto fluorescence at 460 nm (blue) in HepG2 cell free culture (AID 720685). A digest of the protocol: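 Compound (23 nL) or DMSO pinned into cell-free MEM with 10% FBS; blue fluorescence read at 405/460 nm excitation/emission, expressed as auto-fluorescence equivalency to triamterene.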
Assay [15] is described as follows: qHTS assay to test for compound auto fluorescence at 535 nm (green) in HepG2 cell free culture (AID 720686).
The nature of assay [16]: qHTS assay to test for compound auto fluorescence at 460 nm (blue) in HepG2 cells (AID 720687). In short, it runs like this:
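Blue-channel autofluorescence (Ex/Em 405/460 nm, triamterene-equivalent) was measured after 1 hr compound exposure at 37 C, 5% CO2. Cells were HepG2, plated overnight at 37 C in MEM plus 10% FBS.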

Assay [17] has as its target Glucocorticoid receptor (Homo sapiens) (UniProt P04150). The experiment in a line: qHTS assay to identify small molecule agonists of the glucocorticoid receptor (GR) signaling pathway (AID 720691; active = well fitted activation curve with a large enough effect in the signal ratio in the repeat runs, not every such curve was filed as active; the % refers to the signal ratio). In short, it runs like this:
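GR-bla HeLa cells carrying a GRE-driven beta-lactamase reporter, exposed to compounds for 18 h at 37 C. Reporter activation read as fluorescence after 2 h with LiveBLAzer B/G FRET substrate at room temperature.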

The target is the same in assay [18]. The experiment in a line: qHTS assay to identify small molecule antagonists of the glucocorticoid receptor (GR) signaling pathway (AID 720692; active = well fitted inhibition curve with a large enough effect in the signal ratio in the repeat runs, not every such curve was filed as active; the % refers to the signal ratio; also: potency is read from the fitted curve at half-maximal effect). In short, it runs like this:
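GR-bla HeLa cells carrying a GRE-driven beta-lactamase reporter received compound after 4 h plating, then dexamethasone (5 nM final). After 18 h at 37C, the FRET substrate was loaded for 2 h at room temperature and fluorescence read.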

A short description of assay [19]: qHTS assay for small molecules that induce genotoxicity in human embryonic kidney cells expressing luciferase-tagged ATAD5 (AID 651632). Also: nearly all actives have a fitted effect of over 15% in size. A digest of the protocol:
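HEK293T cells carrying luciferase-tagged ATAD5 were given compound or DMSO vehicle and incubated 16 hr at 37C, 5% CO2. Luciferase activity was read after 30 min at room temperature with Amplite; a rise signals genotoxic stress.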

The nature of assay [20]: qHTS assay to test for compound auto fluorescence at 590 nm (red) in HepG2 cell free culture (AID 720684). In short, it runs like this: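 Plate contents were MEM with 10% FBS plus test compound or DMSO, no cells. Fluorescence was recorded with 540 nm excitation and 590 nm emission.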

Chain of Glucocorticoid receptor (Homo sapiens) (P04150 whole entry, looked up): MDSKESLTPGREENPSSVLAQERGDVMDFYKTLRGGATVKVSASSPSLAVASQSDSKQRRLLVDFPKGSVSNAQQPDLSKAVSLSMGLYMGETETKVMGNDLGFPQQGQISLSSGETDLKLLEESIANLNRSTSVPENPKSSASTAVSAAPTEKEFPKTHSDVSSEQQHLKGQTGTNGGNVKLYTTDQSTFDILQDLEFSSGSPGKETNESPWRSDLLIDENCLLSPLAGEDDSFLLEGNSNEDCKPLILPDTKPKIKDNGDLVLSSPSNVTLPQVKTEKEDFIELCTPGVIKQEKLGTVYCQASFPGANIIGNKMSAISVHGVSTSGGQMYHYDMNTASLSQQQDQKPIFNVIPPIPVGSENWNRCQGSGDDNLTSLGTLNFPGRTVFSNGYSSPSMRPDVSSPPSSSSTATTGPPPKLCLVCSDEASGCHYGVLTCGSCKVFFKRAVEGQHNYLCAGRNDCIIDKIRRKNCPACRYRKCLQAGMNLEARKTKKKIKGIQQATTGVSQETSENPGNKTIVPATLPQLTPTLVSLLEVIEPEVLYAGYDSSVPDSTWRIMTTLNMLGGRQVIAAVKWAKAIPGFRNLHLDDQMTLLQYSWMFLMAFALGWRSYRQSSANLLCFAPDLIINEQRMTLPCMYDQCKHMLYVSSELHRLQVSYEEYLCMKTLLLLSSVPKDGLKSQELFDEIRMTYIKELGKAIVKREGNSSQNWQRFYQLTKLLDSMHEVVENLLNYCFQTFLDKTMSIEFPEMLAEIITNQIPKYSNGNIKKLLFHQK

On to `CN1C(=O)CN=C(c2ccccc2)c2cc(Cl)ccc21`, for which the result in [1], in assay [2], in assay [3], in [6], in [7] and in [8] was inactive. Moreover, the outcome in assay [9], in assay [10], in assay [11], in assay [12], in assay [13] and in [14] was inactive. The result in assay [15], in assay [16] and in assay [17] was inactive. For the same compound, the Potency entry in assay [4] and in assay [5] was “inactive” throughout. For the same compound, in assay [18], the Potency is 13.4 µM (active) and 28 µM (active).

With `O=Cc1cccc(Oc2ccccc2)c1`, the compound was called inactive in assay [19], in [3], in assay [6], in assay [7], in assay [8] and in assay [9]. In addition, the result in assay [10], in [11], in [12], in [13], in [14] and in assay [15] was inactive. Also, the call in assay [16] and in assay [17] was inactive. In addition, the Potency entry in [4] and in assay [18] was “inactive” each time.

For `C[C@]12CC[C@H]3[C@@H](CC[C@@]45O[C@@H]4C(O)=C(C#N)C[C@]35C)[C@@H]1CC[C@@H]2O`, the compound was classed as inactive in [19], in [2], in [3], in [6], in assay [7] and in assay [8]. The compound was classed as inactive in [9], in assay [11], in [12], in assay [13], in [14] and in [15]. In assay [16], the compound was classed as inactive. In addition, in [4], the Potency result is “inactive”.

Take `CCNc1nc(NC(C)C)nc(SC)n1`: the compound was called inactive in assay [19], in assay [2], in assay [3], in [6], in assay [7] and in [8]. The outcome in assay [9], in [10], in assay [11], in assay [12], in [13] and in assay [20] was inactive. Besides, the call in assay [14], in [15] and in assay [16] was inactive. Also, the Potency result in assay [4] is “inactive”.

As for `Cc1[nH]c(=O)n(C(C)(C)C)c(=O)c1Cl`, the compound was called inactive in assay [19], in assay [3], in assay [6], in assay [7], in assay [8] and in [9]. Further, the outcome in assay [10], in [11], in assay [12], in assay [13], in [14] and in assay [15] was inactive. In addition, the compound was classed as inactive in assay [16]. Moreover, the Potency result in assay [4] and in assay [5] was “inactive” each time.

For the compound `CC(C)=C[C@@H]1[C@@H](C(=O)OCc2coc(Cc3ccccc3)c2)C1(C)C`, the outcome in [19], in assay [3], in [6], in assay [8], in assay [9] and in assay [10] was inactive. Besides, the outcome in assay [11], in assay [12], in [13], in assay [14], in [15] and in assay [16] was inactive. Further, the result in [17] was inactive. Besides, the Potency entry in assay [4] and in [18] was “inactive” in each case. In addition, the Potency in [5] is 23.7 µM (active).

With `COC(=O)c1ccccc1N`, the outcome in assay [1], in assay [3], in [6], in [8], in assay [9] and in [11] was inactive. Besides, the compound was classed as inactive in assay [12], in assay [13], in assay [20], in assay [14], in assay [15] and in assay [16]. The result in [17] was inactive. For the same compound, the Potency entry in assay [4], in assay [5] and in [18] was “inactive” throughout.

Consider `O=c1ccc(=O)[nH][nH]1`, for which the call in assay [1], in assay [2], in [3], in [6], in assay [8] and in [9] was inactive. Moreover, the call in assay [11], in assay [12], in [13], in [20], in [14] and in assay [15] was inactive. In addition, the call in assay [16] was inactive. Also, the Potency result in assay [4] and in assay [5] was “inactive” in each case.

Consider `COP(N)(=O)SC` (stereo not drawn), for which the compound was classed as inactive in assay [1], in assay [19], in [3], in [6], in assay [8] and in [9]. Besides, the compound was called inactive in assay [11], in [12], in [13], in [20], in assay [14] and in assay [15]. For the same compound, the result in assay [16] and in assay [17] was inactive. Besides, the Potency entry in assay [4], in [5] and in assay [18] was “inactive” throughout.

Turning to `C#CCN(C)[C@H](C)Cc1ccccc1`, the outcome in [19], in assay [2], in [3], in assay [6], in assay [7] and in assay [8] was inactive. The compound was classed as inactive in [9], in [10], in assay [11], in assay [12], in [13] and in assay [20]. Further, the compound was classed as inactive in assay [14], in assay [15], in assay [16] and in assay [17]. Further, the Potency entry in [4], in assay [5] and in assay [18] was “inactive” throughout.

With `Clc1ccccc1Cl`, the compound was classed as inactive in [19], in assay [3], in [6], in assay [7], in assay [8] and in assay [9]. Besides, the call in assay [11], in [12], in assay [13], in assay [14], in assay [15] and in assay [16] was inactive. In assay [17], the compound was classed as inactive. For the same compound, the Potency result in assay [4], in assay [5] and in [18] was “inactive” throughout.
